The campaign covered roughly 96,000 compounds. About 1,200 (1.2%) were called active. No stated cut-off is given here; in the data, active means activation fold above about 2; inactive means the rest. This excerpt belongs to a sample that is enriched for actives.
molecular target: Alkaline phosphatase, placental type (Homo sapiens) (UniProt P05187); test: activation of human placental alkaline phosphatase – biochemical, luminescence, HTS (AID 696); conditions: purified PLAP enzyme, luminescent substrate read-out; at 20 µM; active compounds read high
Sequence (P05187 whole entry, looked up): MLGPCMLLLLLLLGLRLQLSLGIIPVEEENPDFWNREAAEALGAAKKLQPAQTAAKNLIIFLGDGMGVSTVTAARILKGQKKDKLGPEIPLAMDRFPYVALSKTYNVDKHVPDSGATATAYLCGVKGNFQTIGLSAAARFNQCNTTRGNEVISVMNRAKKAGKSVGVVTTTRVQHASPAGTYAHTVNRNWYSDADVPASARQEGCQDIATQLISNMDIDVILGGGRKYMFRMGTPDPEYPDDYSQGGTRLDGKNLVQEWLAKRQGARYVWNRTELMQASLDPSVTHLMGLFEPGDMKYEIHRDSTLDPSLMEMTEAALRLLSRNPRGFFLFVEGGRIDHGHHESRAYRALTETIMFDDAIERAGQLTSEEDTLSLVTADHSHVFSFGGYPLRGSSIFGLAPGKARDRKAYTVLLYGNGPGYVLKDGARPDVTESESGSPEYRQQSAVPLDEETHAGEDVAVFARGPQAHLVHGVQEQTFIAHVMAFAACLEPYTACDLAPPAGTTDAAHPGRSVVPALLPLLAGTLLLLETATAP

Activation fold, active:
Cc1cccc(NC(=O)CSc2nnc(-c3ccco3)o2)c1 2
COc1ccc(C2N=C(N)N=C(N)N2c2ccccc2)cc1OC (stereo not given) 2.5
COc1ccc(C(=O)NNC(=O)c2cnccn2)cc1[N+](=O)[O-] 2.8
Cc1cc(N2CCN(S(=O)(=O)c3ccc(C)c(C)c3)CC2)c2ccccc2n1 2.1
C=CCNC(=S)NNc1ncnc2sc3c(c12)CC(C)(C)OC3 2.2
CCOc1ccc2nc(N3CCCN(C(=O)Nc4ccccc4C)CC3)c(C#N)cc2c1 2
Cn1c(-c2sc3cc(C(F)(F)F)cnc3c2-c2ccccc2)n[nH]c1=S 2.6
O=C(NCCC1=CCCCC1)C1CCN(Cc2cnn(-c3ccccc3)c2-n2cccc2)CC1 2.3
COc1cc2c(cc1NC(=O)CN1CCN(S(=O)(=O)c3ccc(F)cc3)CC1)oc1ccccc12 2.2
Cc1[nH][nH]c(=O)c1C(c1ccc(-c2ccc(Cl)cc2)o1)c1c(C)[nH][nH]c1=O 2.2
O=C(CN1C(=O)C2C3C=CC(C3)C2C1=O)Nc1nc(-c2ccccn2)cs1 (stereo not given) 2.3
CCc1ccccc1NC(=O)CSc1nnc([C@@H](NC(=O)OC(C)(C)C)C(C)CC)o1 (stereo not given in full) 2
Cc1c(C(=O)N2CCOCC2)[nH]c2ccc(OCc3ccccc3)cc12 2
CCOc1ccccc1N(CC(=O)NC1CCCCC1)C(=O)CCCC(=O)Nc1ccccn1 2
CN(Cc1ccccc1)c1nc2c(c(=O)[nH]c(=O)n2C)n1CCSc1nc2ccccc2[nH]1 2
O=C(COC(=O)c1n[nH]c2ccccc12)NCc1ccccc1 2.2
CN(C)C(CNC(=O)CCCOc1ccccc1)c1ccco1 (stereo not given) 2
COc1ccccc1NC1=NC(c2ccc(Cl)cc2)N=C(N)N1 (stereo not given) 2.2
COc1cccc2sc(Nc3nc(C)c(C(C)=O)s3)nc12 2.4
Cc1cccc(N2CCN(S(=O)(=O)c3ccc4[nH]c(=O)c(=O)[nH]c4c3)CC2C)c1 (stereo not given) 2.2

Activation fold, inactive:
COc1ccc(NC(C)=O)cc1NC(=O)CN1CCN(c2ccccn2)CC1 1
Cc1cc(/C=C2/SC(=O)N(CC(=O)OC(C)C)C2=O)c(C)n1C 1
COc1ccc([N+](=O)[O-])cc1N(CC(O)Cn1nnc2ccccc21)S(=O)(=O)c1ccc(C)cc1 (stereo not given) 1.4
CCNC(=S)NNC(=O)Cc1ccccc1 1.3
O=C(COc1ccc(Cl)cc1)N1CCN(S(=O)(=O)c2ccc(Cl)cc2)CC1 1.1
O=C(c1cccs1)N1CCN(Cc2ccc3c(c2)OCO3)CC1 1.2
CN(C(=O)CSc1nnc(N)s1)c1c(N)n(Cc2ccccc2)c(=O)[nH]c1=O 1.1
COc1ccccc1-c1n[nH]c2c1[C@H](C)CC[C@H]2C(C)C 1.4
CCOC(=O)c1sc(NC(=O)CSc2nnc(-c3ccco3)o2)c(C(=O)OCC)c1C 1
COC(=O)c1ccc(CSc2nnc(NC(C)C)s2)cc1 0.9
COc1cc2c(cc1OC)C(C(=O)NCc1ccco1)C1c3ccccc3CCN1C2=O (stereo not given) 1.2
O=C1C=C(c2ccc(Cl)cc2)C(=O)N1Nc1ccccc1 0.9
O=C(CCCOc1ccccc1)NCc1ccco1 1.1
CCCSc1nc2c(c(=O)[nH]c(=O)n2C)n1CCc1ccccc1 0.9
CCCCNC(=O)C(=O)c1ccccc1NC(C)=O 0.9
O=C(Nc1ccc2ccccc2c1)Nc1ccc2snnc2c1 0.9
CCc1ccccc1NC(=O)CSc1nnc([C@@H](NC(=O)OC(C)(C)C)C(C)C)o1 1.4
CCCCCCNCCn1cnc2c(N)ncnc21 0.9
COc1cc(NS(=O)(=O)c2ccc(N=Cc3c(C)[nH]n(-c4ccccc4)c3=O)cc2)nc(OC)n1 1.5
Cc1nonc1NC(=O)c1ccccc1Br 1.2
Cc1ccc(F)c(NC(=O)CCc2ccccc2)c1 0.9
Cc1nc2nc(C)c(CCC(=O)N3CCN(c4ccccc4)CC3)c(C)n2n1 0.8
Cc1[nH]n(-c2cccc(Cl)c2)c(=O)c1-c1ccc(Cl)cc1 1
COC(=O)C(C)n1cnc2c(nnn2-c2cccc(Cl)c2)c1=O (stereo not given) 0.9
c1ccc(CCc2nc(-c3ccncc3)no2)cc1 0.9
CC1CCN(C(NC(=O)c2ccco2)C(=O)c2ccccc2)CC1 (stereo not given) 1.1
O=C(/C=C\NCC(=O)c1ccccc1)c1ccccc1 0.9
CC(=O)Nc1ccc(NC(=O)CSCc2cnn(-c3ccccc3)c2-n2cccc2)cc1 1.3
Cc1cc(C)cc(OCc2nnc(SCC(=O)Nc3ccccc3)o2)c1 0.8
CN1/C(=C\C(=O)c2oc3ccccc3c2N)C(C)(C)c2ccccc21 1
Cn1c(SCC(=O)NC2CCCCC2)nnc1-c1cc2ccccc2o1 1.1
C[C@H](NC(=O)OC(C)(C)C)c1nnc(SCC(=O)Nc2ccc(Br)cc2)o1 1.2
Cc1cc(C(=O)OC(C)C(=O)Nc2cccc(S(=O)(=O)N3CCOCC3)c2)c(C)o1 (stereo not given) 1.7
COC(=O)c1[nH]c2ccc(Br)cc2c1NC(=O)Oc1ccccc1 1.1
CNC(=O)CN1C(=O)c2ccccc2S1(=O)=O 0.9
Cc1cccc(NC(=O)CSC(N)=O)c1C 1.7
COc1ccc(C(=O)c2c(C)oc3cc([N+](=O)[O-])c(O)c([N+](=O)[O-])c23)cc1 0.9
CCOc1ccc(Nc2nc(Cc3nnc(SCC(=O)c4ccc(C)cc4)o3)cs2)cc1 0.7
Cc1cccc(N2C(=O)C3C(c4ccccc4)OC4(C(=O)c5ccccc5C4=O)C3C2=O)c1 (stereo not given) 1.2
COc1cccc(N2C(=O)CC(N3CCN(S(=O)(=O)c4ccccc4)CC3)C2=O)c1 (stereo not given) 1.4
CCCc1nc2scc(-c3ccc(C)cc3)c2c(=O)n1N 0.9
COc1ccc(NC(=O)C(CC(C)C)NS(=O)(=O)c2ccc3c(c2)CCN3C(C)=O)cc1OC (stereo not given) 0.8
CC(C)NS(=O)(=O)c1ccc(OCC(=O)Nc2ccc3c(c2)OCCO3)cc1 0.7
CCCOc1ccc(C2NC(=O)NC(c3ccccc3)=C2C(C)=O)cc1OCC (stereo not given) 0.9
CC(C)c1ccc(Nc2ncccc2C#N)cc1 0.9
O=C(Nc1nnc(SCc2ccc(Cl)cc2Cl)s1)C1COc2ccccc2O1 (stereo not given) 1.1
CCOC(=O)CSc1nnc(CNC(=O)Cc2ccccc2)n1-c1ccccc1OC 1
Cc1c(CCO)c(=O)[nH]n1C(=O)c1c(F)cccc1F 0.9
COc1ccc(C2CC(=O)n3c(nc4ccccc43)S2)cc1OC (stereo not given) 1.1
O=C(COc1ccc(Br)cc1F)NC1CCN(Cc2ccccc2)CC1 1.7
CCn1c(Cc2cccs2)nnc1SCC(=O)c1ccc(C)cc1 1.5
CCCc1nnc(NC(=O)c2cccs2)s1 0.9
Cc1cc(C(F)(F)F)n2ncc(-c3ccccc3)c2n1 0.9
CC(=O)NS(=O)(=O)c1ccc(NC(=S)NC(=O)C(C)(C)C)cc1 1.1
Cc1csc(OCC(=O)Nc2ccc(C)c(C)c2)n1 1.2
COc1ccccc1Nc1nc(N)nc(CN(C)C2CCCCC2)n1 1.3
NC(=O)c1ccsc1NC(=O)c1ccco1 1
CCN1CCN(C(c2cccnc2)c2cc(Cl)c3cccnc3c2O)CC1 (stereo not given) 1.7
O=C(CN1C(=O)CC(c2ccccc2)=Nc2ccccc21)NC1CCCCC1 1
COc1ccc(COC(=O)c2n[nH]c3ccccc23)cc1F 1.4
CCOC(=O)c1[nH]c2ccc(OC)cc2c1NC(=O)N1CCOCC1 1.1
COc1ccc2c(CC(=O)Nc3nnc(C4CC4)s3)coc2c1 0.9
CC1CCCN(C(C(=O)Nc2ccc(C(C)C)cc2)c2ccc3c(c2)OCO3)C1 (stereo not given) 1.6
CN(C)Cc1ccccc1C1(O)c2ccccc2CSc2ccccc21 (stereo not given) 1.1
Cc1ccc(CNC(=O)C2CC(c3ccccc3[N+](=O)[O-])=NO2)o1 (stereo not given) 0.9
Cn1c(Cc2cccc3ccccc23)nnc1SCC(=O)N1CCN(c2cccc(Cl)c2)CC1 1.5
COc1ccc(CNC(=O)CCn2cccc2)cc1 1
N/C(=N\OC(=O)CCc1ccccc1)c1ccc(Cl)cc1 0.9
COc1ccc(C(=O)CSc2n[nH]c(N)n2)cc1 1.5
CCCCCCCC(=O)NC(Nc1ccccc1OC)C(Cl)(Cl)Cl (stereo not given) 0.9
S=C(NCc1cccs1)Nc1ccc(Cl)cc1 0.9
Cc1cccc(NC(=S)Nc2ccc(Br)cc2)c1 1.2
CC(C)NC(=O)c1ccc(Sc2ccccc2)c([N+](=O)[O-])c1 1.2
CC/C(C)=N/Nc1nc2sc3c(c2c(=O)[nH]1)CC(C)(C)OC3 1.1
Cc1cccc(N(CC(=O)N2CCOCC2)S(C)(=O)=O)c1 0.8
COc1ccc2nc(N3CCCC(O)C3)c(C#N)cc2c1 (stereo not given) 1.8
O=C(CSc1nnc(-c2ccco2)o1)NCC(=O)c1ccccc1 1.2
CC(C)(O)C(=O)NN(C(=O)c1ccccc1)c1cccc(Br)c1 0.9
CC(=O)c1ccc(OCCN2CCOCC2)cc1 0.9
OC(COc1cccc(OCC(O)CN2CCCC2)c1)CN1CCCC1 (stereo not given) 1.2
